Where “and” joins values, the source holds several entries; their conditions need not be identical. Identical values can stand only once. Out of some 16,000 compounds screened, about 5,800 (36%) were called active. Roughly 23% stayed inconclusive and do not appear here. Calls follow the shape of the dose curve; as a rule, active = well fitted curve in the direction sought with a large enough effect; inconclusive = small, poorly fitted or top-dose-only effect, or effect the other way; inactive = no such curve, though single readings can be large or run the other way. Some of the results follow. Some compounds were tested as several samples or in several runs, with calls that do not always agree.
% is scaled to controls: 0 for no effect and ±100 for the full control effect.

For this test, the target named is Cytochrome P450 2C19 (Homo sapiens) (UniProt P33261). In words: Cytochrome panel assay with activity outcomes. As to conditions: recombinant CYP, pro-luciferin dealkylation, luminescence, p450-cyp2c19; series mostly up to 57.1 µM.
Chain of Cytochrome P450 2C19 (Homo sapiens) (P33261 whole entry, looked up): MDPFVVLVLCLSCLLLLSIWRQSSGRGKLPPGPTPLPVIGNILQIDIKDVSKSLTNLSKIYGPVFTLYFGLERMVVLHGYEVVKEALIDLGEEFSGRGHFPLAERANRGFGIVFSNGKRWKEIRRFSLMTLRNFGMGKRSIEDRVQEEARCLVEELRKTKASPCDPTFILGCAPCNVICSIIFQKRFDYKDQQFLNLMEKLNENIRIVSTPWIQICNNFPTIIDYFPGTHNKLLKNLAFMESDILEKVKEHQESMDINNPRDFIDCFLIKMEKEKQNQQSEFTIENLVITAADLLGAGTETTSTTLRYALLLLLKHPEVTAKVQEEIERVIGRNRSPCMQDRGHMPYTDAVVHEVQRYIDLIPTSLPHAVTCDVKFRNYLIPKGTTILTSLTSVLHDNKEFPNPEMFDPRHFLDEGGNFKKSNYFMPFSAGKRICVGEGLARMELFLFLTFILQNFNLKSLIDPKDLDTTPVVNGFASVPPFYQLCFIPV
On to `O=C(O)c1cc(-c2ccc3cc4c(cc3c2)OCO4)nc2ccccc12`, for which the activity, negative = inhibition is 35.1% [at 11.4 µM] (inactive). With `CCCN(C/C=C\I)[C@@H]1CCc2cccc(O)c2C1`, the AC50 entry is “inactive”.

As to `O=C(CN1CCN(Cc2ccccc2)CC1)N1CCCc2c1c(=O)oc1ccc(O)cc21`, the AC50 is 3.55 µM (active).

On to `CSc1nsc(SCc2ccc(Cl)cc2)n1`, for which the AC50 was 0.447 µM (active).

For the compound `CN(C)c1ccccc1CN1CCCN(Cc2ccccc2N(C)C)C1c1ccncc1`, the activity, negative = inhibition was -28.5% [at 11.4 µM] (inactive). On to `COc1cc(C(=O)NC(=S)Nc2ccc3oc(=O)ccc3c2)cc(OC)c1OC`, for which the AC50 result was “inactive”. Same read-out and setting: the same measure for `Cc1sc(NC(=O)C2CCCCC2)c(C#N)c1-c1ccccc1`: 2.82 µM (active). The same measure, in the same setting: then `CN(Cc1ccco1)c1cc(-c2ccccc2Cl)ncn1`, with 7.94 µM (active). Consider `CCOC(=O)NC(NC(=O)OCC)C(=O)c1ccc(F)cc1`, for which the AC50 result was “inactive”. For the compound `CCOc1cc(C2CC(=O)c3c(ccc4ccccc34)N2)ccc1O` (stereo not drawn), the concentration at half-maximal activity (AC50) was 5.01 µM (active). Still for that read-out and setting: then `Cc1nnc(SCC(=O)NCC2CCCCC2)n(N)c1=O`, with “inactive”; and `CCC(C)NC(=O)C1CCN(C(=O)c2ccccc2)CC1` (stereo not drawn), with “inactive”. Same read-out and setting: the same measure for `Cn1c(=O)c2cc(S(=O)(=O)NCCC(=O)NCc3ccccc3Cl)ccc2n(C)c1=O`: “inactive”. `O=C1NC(c2ccccc2)=NC1(NS(=O)(=O)c1ccccc1)C(F)(F)F` (stereo not drawn): the AC50 entry was “inactive”. Same read-out and setting: then `c1cnc(N2CCN(Cc3ccc4c(c3)OCO4)CC2)nc1`, with 2 µM (active) and 631 nM (active) and inactive. Still for that read-out and setting: the same measure for `COC(=O)c1cnn(C(=O)c2cc(OC)ccc2Br)c1N`: 20 µM (active). Consider `Cc1cccc(-n2ncc3c(Nc4c(C)n(C)n(-c5ccccc5)c4=O)ncnc32)c1`, for which the AC50 result was “inactive”.

As to `CCOC(=O)c1ccc(Nc2nc(-c3cccnc3)nc3ccccc23)cc1`, the concentration at half-maximal activity (AC50) was 3.55 µM (active).

As for `Cc1ccc(SCc2ccc(C(=O)NCc3ccncc3)cc2)cc1`, the AC50 is 0.355 µM (active). `CC(=O)NCCNc1ccnc(-c2ccccc2C)n1`: the AC50 entry was “inactive”. For the compound `COC(=O)c1sccc1NC(=O)CSc1cc(Cl)ccc1Cl`, the AC50 was 2.82 µM (active). Consider `CC(=O)C1C(c2ccccc2OC(F)F)NC(=O)NC1(O)C(F)(F)F` (stereo not drawn), for which the AC50 result was “inactive”.

With `COC(=O)[C@@H]1CC[C@H](C)[C@@H](c2ccc(C)cc2)N1C(=O)c1ccc(/C=N\O[C@@H](C)CN2CCCCc3nc(C)c(C)cc32)cc1`, the activity, negative = inhibition was -15.5% [at 11.4 µM] (inactive).

For the compound `O=C1C(=O)c2ccccc2C(O)=C1C(CCc1ccccc1)C1=C(O)c2ccccc2C(=O)C1=O`, the activity, negative = inhibition is 21.7% [at 11.4 µM] (inactive). With `CCC(C)OC(=O)C1=C(C)NC(=O)CC1c1ccccc1OC` (stereo not drawn), the AC50 is 2 µM (active). Consider `CN1C(C(=O)Nc2ccccn2)=C(O)c2sccc2S1(=O)=O`, for which the AC50 entry was “inactive”. Same read-out and setting: then `COc1ccc(C(C(=O)NC2CCCCC2)N(C(=O)c2sc(C)nc2C)c2ccc(OC)cc2)cc1` (stereo not drawn), with 14.1 µM (active).

For `CC(C)Oc1ccc(CNC(=O)CC(c2ccccc2)c2cc(Cl)ccc2O)cc1` (stereo not drawn), the concentration at half-maximal activity (AC50) was 1.78 µM (active). The same measure, in the same setting: then `Fc1ccc(SCCc2ccncc2)cc1`, with 0.447 µM (active); and `C1CCC(C(C[C@@H]2CCCCN2)C2CCCCC2)CC1`, with “inactive”; and `COC(=O)C1Cc2c([nH]c3ccccc23)CN1` (stereo not drawn), with 3.98 µM (active). Same read-out and setting: then `CCc1ccc(C(C(=O)NCc2ccc(OC)cc2)N(CCOC)C(=O)Cc2cccs2)cc1` (stereo not drawn), with 5.62 µM (active). Consider `CN[C@@H]1[C@H](O[C@@H]2O[C@H](CO)[C@@H](N)[C@H](O)[C@@H]2O)O[C@H]2C[C@@H](N)[C@@H](O[C@H]3[C@@H](O)[C@H](O)[C@H](N)C[C@@H]3N)O[C@H]2[C@H]1O`, for which the activity, negative = inhibition was -36.8% [at 25.6 µM] (inactive). `CCCCOc1cc(C(=O)NCCN(CC)CC)c2ccccc2n1`: the AC50 entry is “inactive”. For the compound `Cc1ccc(-n2nc3ccc(NC(=O)c4ccc5c(c4)OCO5)cc3n2)cc1`, the AC50 result is “inactive”. As to `Cc1cccc(C(=O)NC2CCN(C(=S)NCc3ccco3)CC2)c1`, the AC50 was 28.2 µM (active). `Cc1nn(C)c(Cl)c1NC(=O)OCc1ccc(F)cc1`: the concentration at half-maximal activity (AC50) is 7.08 µM (active). Still for that read-out and setting: the same measure for `CN(C1CCCCC1)S(=O)(=O)c1ccc(NC(=S)NC(=O)c2cccs2)cc1`: 3.55 µM (active); for `COc1ccc([C@@H]2CNC(=O)C2)cc1OC1CCCC1`: “inactive”; for `O=C(CC1C(=O)N(c2ccc(Cl)cc2)C(=S)N1CCc1ccncc1)Nc1ccc(F)cc1` (stereo not drawn): 0.02 µM (active).

In the case of `CCCN(C(=S)Nc1ccccc1)C1CCS(=O)(=O)C1` (stereo not drawn), the AC50 entry is “inactive”. `COc1ccc2c(c1)N(C[C@@H](C)CN(C)C)c1ccccc1S2`: the AC50 entry is “inactive”. The same measure, in the same setting: the same measure for `O=C(/C=C\NCC(=O)c1ccccc1)c1ccccc1`: 3.98 µM (active); for `COc1ccccc1CNc1nc(-c2ccc(N(C)C)cc2)nc2ccccc12`: 10 µM (active); for `Cc1ccc(S(=O)(=O)NCC2CCC(C(=O)O)CC2)cc1` (stereo not drawn): “inactive”. Same read-out and setting: then `O=C(Nc1ccc(Cl)cc1)OCc1cc(-c2ccccc2Cl)on1`, with 0.316 µM (active); and `O=C(N/N=C/c1ccc(O)cc1)c1ccc(COc2cc(Cl)ccc2Cl)o1`, with 4.47 µM (active). On to `Cc1noc(C)c1-c1nc(N2CCOCC2)c2ccccc2n1`, for which the AC50 result was “inactive”. Still for that read-out and setting: the same measure for `COc1ccc2[nH]cc(CCNc3ncncc3-c3ccccc3C)c2c1`: 0.0501 µM (active); for `CCCC(=O)N1c2ccccc2C(N(C(C)=O)c2ccccc2)CC1C` (stereo not drawn): 15.8 µM (active).

Regarding `COc1cc(C2SCCCCCCCCCCSC(c3ccc(O)c(OC)c3)SCCCCCCCCCCS2)ccc1O` (stereo not drawn), the activity, negative = inhibition is 20.3% [at 11.4 µM] (inactive).

As for `CC(=O)NCCNc1ncnc2ccc(-c3ccc4c(c3)OCO4)cc12`, the AC50 was 6.31 µM (active). On the same count and under the same terms, the same measure for `Cc1cc(C(=O)N/N=C/c2cccc(OC(=O)c3ccco3)c2)n[nH]1`: 25.1 µM (active). `O=C(O)c1cccc(CN2CCCCC2)c1`: the activity, negative = inhibition was 9.75% [at 11.4 µM] (inactive).

With `C[C@@H](C(=O)O)c1ccc(C(=O)c2cccs2)cc1`, the activity, negative = inhibition was -23.7% [at 25.6 µM] (inactive). In the case of `CC(=O)NCCNc1nc(-c2ccccc2C)nc2ccccc12`, the AC50 entry was “inactive”. Still for that read-out and setting: the same measure for `Cc1c(C2CCN(CCc3ccccc3)CC2)noc1-c1ccc(Cl)cc1`: “inactive”; for `CS[C@]12C(=O)C[C@]3(C)[C@@H](CC[C@@]3(O)C(=O)CO)[C@@H]1CCC1=CC(=O)CC[C@]12C`: 3.16 µM (active); for `COCc1nnc(NC(=O)CCN2C(=O)c3ccccc3C2=O)s1`: “inactive”. On to `Cc1noc(C)c1C(=O)N1CCC2(CCN(C(=O)NC(C)C)CC2)CC1`, for which the AC50 result was “inactive”. The same measure, in the same setting: then `Cc1cc(C(=O)Nc2ccc(N3CCOCC3)cc2)c2ccccc2n1`, with “inactive”; and `Cc1ccc(C(=O)c2cn[nH]c2-c2cc(Cl)ccc2O)cc1`, with 0.708 µM (active). Regarding `Cc1cc([N+](=O)[O-])nn1Cc1ccccc1F`, the AC50 is 11.2 µM (active).

As for `O=C(O)[C@@H](c1ccccc1)[C@@H](C(=O)O)c1ccccc1`, the activity, negative = inhibition was 8.57% [at 11.4 µM] (inactive). With `O=C(O)[C@@H]1[C@@H]2C[C@@H]3[C@@H](OC(=O)[C@@H]31)[C@H]2Br`, the activity, negative = inhibition was -11.8% [at 11.4 µM] (inactive). With `CCOc1ccc(NC(=O)C(=O)NCC2CCCN2CC)cc1` (stereo not drawn), the AC50 result was “inactive”. The same measure, in the same setting: the same measure for `CCC(C(=O)N1CCOCC1)n1c(C(=O)OC)cc2occc21` (stereo not drawn): 5.01 µM (active); for `CS(=O)(=O)N1CCN(c2c(Cl)cccc2[N+](=O)[O-])CC1`: 14.1 µM (active); for `CCOC(=O)c1c(C)c(C(=O)NCCN2CCOCC2)c(C)n1CC`: “inactive”. The same measure, in the same setting: then `CCn1c2ccccc2c2cc(N=C3SC(CC(=O)Nc4ccccc4)C(=O)N3C)ccc21` (stereo not drawn), with 2 µM (active); and `Cc1onc(-c2ccccc2)c1C(=O)NCCc1c[nH]c2ccccc12`, with 1.78 µM (active). Take `CN(C)c1oc(-c2ccccc2)nc1C#N`: the half-maximal activity concentration (AC50) is 15.8 µM (active). Regarding `O=C(O)c1nn(-c2ccccc2-c2n[nH]c(=O)[nH]c2=O)c(=O)[nH]c1=O`, the activity, negative = inhibition is 20.9% [at 11.4 µM] (inactive).

Take `Cn1c(=O)cc(OCC(=O)NCc2cccnc2)c2ccccc21`: the AC50 entry is “inactive”. On to `O=C(O)[C@@H]1[C@H](C(=O)O)[C@H]2C(=O)C=C[C@H]1N2Cc1ccccc1`, for which the activity, negative = inhibition was 2.25% [at 11.4 µM] (inactive).

As for `CCOc1ccc(N2C(=O)/C(=C/c3cc(OC)c(OC)c(OC)c3)N(CC(=O)OC)C2=S)cc1`, the AC50 is 3.55 µM (active). Turning to `Cc1cn([C@H]2C[C@H](O)[C@@H](COC(N)=O)O2)c(=O)[nH]c1=O`, the activity, negative = inhibition was 35.3% [at 11.4 µM] (inactive).

As for `Cc1cccc(NC(=O)CSc2nnc(-c3ccco3)c(-c3ccco3)n2)c1C`, the concentration at half-maximal activity (AC50) was 2.24 µM (active). As for `CC(C)[C@H](NC(=O)OC(C)(C)C)[C@@H](O)CC(=O)C(C)(C)C`, the activity, negative = inhibition was -18.4% [at 11.4 µM] (inactive).

For `COC(=O)C1CC1C(NC(=O)[C@H]1CCCCN1)c1ccccc1` (stereo partly drawn), the AC50 entry is “inactive”. As for `[N-]=[N+]=Nc1ccc(C(=O)CSC[C@@H](NC(=O)CC[C@@H](N)C(=O)O)C(=O)NCC(=O)O)cc1`, the AC50 result is “inactive”. Still for that read-out and setting: then `COc1ccc(CCNC(=O)CCN2C(=O)C(C)Oc3ccc(C)cc32)cc1OC` (stereo not drawn), with 20 µM (active); and `COc1ccc2nc(SCC(=O)c3ccco3)[nH]c2c1`, with 14.1 µM (active). Still for that read-out and setting: the same measure for `O=c1cnc2cnc(Nc3ccccc3)nc2n1C[C@H]1CCCO1`: “inactive”. For the compound `O=C(O)[C@@H](O)c1ccc(F)cc1`, the activity, negative = inhibition is 10.1% [at 11.4 µM] (inactive). Regarding `O=C(c1csnn1)N1CCC2(CC1)CCN(c1ccccn1)CC2`, the AC50 result is “inactive”.

As to `CCOC(=O)c1cc2c(ccn2C)n1CC(=O)N1CCCC(C)C1` (stereo not drawn), the concentration at half-maximal activity (AC50) was 8.91 µM (active). Turning to `C1CNCCOCCNCCN1`, the AC50 result is “inactive”. Same read-out and setting: the same measure for `Cc1ccccc1-c1nc(N(C)Cc2ccco2)c2ccccc2n1`: 10 µM (active); for `CCOc1cc(/C=C2\C(=O)N(Cc3ccc(C)cc3)C(C)=C2C(=O)OC)ccc1O`: 3.98 µM (active). In the case of `NNC(=O)c1ccncc1`, the AC50 result was “inactive”. The same measure, in the same setting: then `CCC/C=C(\CCC)C(NS(=O)(=O)c1ccc(Cl)cc1)c1ccc(C(=O)OC)cc1` (stereo not drawn), with 1.58 µM (active). As to `CC(=O)c1ccc(-n2nnnc2SCC(=O)Nc2cccc(NC(=O)c3ccco3)c2)cc1`, the AC50 was 3.16 µM (active). With `N[C@H](CCC(=O)NCS(=O)(=O)O)C(=O)O`, the AC50 entry was “inactive”. Same read-out and setting: then `O=C(Nc1cccc2ncccc12)c1cccc(F)c1`, with “inactive”; and `CCOC(=O)c1ccc(S(=O)(=O)Nc2ccc3cn[nH]c3c2)cc1`, with 3.16 µM (active).

As to `COc1cc(CNC(C)(C)CO)ccc1OCC(=O)Nc1ccc(Br)cc1`, the concentration at half-maximal activity (AC50) is 22.4 µM (active). On to `COc1ccc(OC)c(NC(=O)c2cc3n(n2)C(C(F)(F)F)CC(c2ccc4c(c2)OCO4)N3)c1` (stereo not drawn), for which the AC50 result is “inactive”.

A word on the AC50: it is the midpoint of the concentration-response curve, whichever way the signal moves.

Source of the values: PubChem BioAssay AID1851 (National Center for Advancing Translational Sciences (NCATS), 2009).
